According to ChEMBL document CHEMBL1157539, “Thousands of chemical starting points for antimalarial lead identification” (Nature, 2010):

The compounds below were run on Plasmodium falciparum (assay: GSK_TCMDC: Inhibition of Plasmodium falciparum 3D7 in whole red blood cells, using parasite LDH activity as an index of growth. Test compounds present at 2uM).
Type: functional

SMILES | Inhibition [%]
O=C(O)CCSSc1cccc[n+]1[O-] | 95
COc1ccc(CCN(C)CCCCc2ccc(NC(=O)c3cccc4c(=O)c5cc(F)ccc5sc34)cc2)cc1OC | 96
CCN1CCC(N(CCCCCCc2ccc(C(F)(F)F)cc2)C(=O)Cn2c(CCc3cccc(F)c3F)cc(=O)c3ccccc32)CC1.O=C(O)C(O)C(O)C(=O)O | 88
CCN(Cc1ccc(-c2ccc(C(F)(F)F)cc2)cc1)C(=O)Cn1c(SCc2cccc(F)c2F)cc(=O)c2cc(CN3CCCCC3)ccc21.Cl | 100
Cc1ccc(S(=O)(=O)Nc2ccc(Nc3nccc(Nc4cccc5[nH]ncc45)n3)cc2)cc1 | 90
CC(=O)Nc1ncc(C(=O)Nc2ccc(-c3cccc(-c4nc5cc(F)ccc5[nH]4)c3)cc2)s1 | 100
Cc1cccc2nc(-c3cccc(-c4cccc(NC(=O)c5cnn6cccnc56)c4)c3)[nH]c12 | 100
N#Cc1ccc(-c2cnc3ccc(NCc4ccc(S(N)(=O)=O)cc4)nn23)cc1 | 98
CC(=O)c1cccc(NC(=O)N2CCCN(CCCCCNC(=O)/C=C/c3ccc(Cl)c(Cl)c3)CC2)c1 | 93
O=C(/C=C/c1ccc(Cl)c(Cl)c1)NCCCCCN1CCCC(C(=O)Nc2ccc(Cl)cc2)C1 (stereo unspecified) | 98
Cc1cc(OCCCN2CCC(NS(=O)(=O)c3cc(Br)c(Cl)s3)CC2)c2ccccc2n1 | 95
COC(=O)c1cc2cccc(NC[C@@H](C)NC[C@H](O)c3cccc(Cl)c3)c2[nH]1 | 98
N#Cc1ccc2[nH]c(-c3ccccc3)nc2c1 | 95
Br.CCOc1ccc(OCCCON2C(=N)N=C(N)NC2(C)C)cc1 | 97
O=C(NCC1CCN(Cc2ccc(F)cc2)C1)c1cc(-c2cccc(C(F)(F)F)c2)cs1.O=C(O)C(F)(F)F (stereo unspecified) | 93
N=C(N)NN=Cc1ccccc1OCc1ccccc1Cl | 100
CC(NC(C)c1cccc(Cl)c1)C(=O)Nc1cc(C(F)(F)F)ccc1N1CCOCC1 (stereo unspecified) | 89
COc1ccc(Cn2ncc3c4c(N)nc(N)nc4ccc32)cc1OC | 94
CCN(CC)CCNC(=O)c1ccc(NC(=O)c2cn(-c3ccccc3)nc2-c2cccs2)cc1 | 100
CCc1c[nH]c2c(N3CCCC3=O)cc(C(=O)N[C@@H](Cc3ccccc3)[C@H](O)CNC(C)(C)c3cccc(C(F)(F)F)c3)cc12.O=CO | 98
CCN(CC)CCCC(C)Nc1c2ccccc2nc2c1ccc1ccccc12.Cl (stereo unspecified) | 96
N#Cc1ccc(C(=O)Nc2ccc(Cl)c(N3CCN(CCc4ccccc4)CC3)c2)cc1.O=C(O)C(F)(F)F | 90
COc1ccc2nccc([C@@H](O)CN3CCC(NC(=O)c4ccc(Oc5ccccc5)cc4)CC3)c2c1 | 82
CN(CCCNCc1ccc2ccccc2c1)CCCNCc1ccc2ccccc2c1.Cl | 100
COc1ccc2nccc([C@@H](O)CN3CCC(NCCOc4ccncc4)CC3)c2c1.O=C(O)C(=O)O | 100
COc1ccc(N(c2nc(-c3cc(Cl)ccc3Cl)cs2)C2CCNC2)cc1.O=C(O)C(F)(F)F (stereo unspecified) | 95
